High-throughput results from PubChem.
PI5P4K alpha inh: PI5P4K alpha (human) kinase inhibition; actives 1.2% (n = 330,000); PI5P4Kalpha enzyme, ADP-Glo luminescence, 60 min; active compounds read low; AID 652105; max response, %; active means max response of -50% or lower; inconclusive means between -30% and -50%; inactive means -30% or higher; further: value at the top dose of about 77 µM; on the % scale 0 is the no-effect control and ±100 the full control effect
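PI5P4Kalpha ADP-Glo assay; 5 microM ATP final; 60 min RT reaction; HEPES pH 7.4/EGTA/CHAPS, 5% DMSO; controls lacking substrate or enzyme; luminescent end-point.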
DRD3 antagonist: antagonists of human D3 dopamine receptor. D3R cells, DiscoveRx beta-arrestin luminescence, antagonist mode; active compounds read low. max response, negative = inhibition, %. actives 2.5% (n = 360,000). AID 652054; in the data active means max response below about -50%; inconclusive means no clear call, values can overlap the other calls; further: on the % scale 0 is the no-effect control and ±100 the full control effect
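Cells expressing the human receptor were seeded at 1500 cells/well, incubated overnight at 37 degrees C in 5% CO2, then exposed to library compounds with dopamine controls for 90 minutes at 37 degrees C before luminescent detection.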
LDHA block: LDHA (human) enzyme inhibition. P00338. purified LDHA, NADH/diaphorase-resazurin fluorescence; active compounds read low. activity change, % (values are at about 110 or 230 µM). actives 0.15% (n = 480,000). AID 1347041; in the data active means activity change below about -30%; inconclusive means mostly about -25% to -30%;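 further: plate controls were DMSO wells for no effect and wells without enzyme for full effect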
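Human LDH5 (2 nM) was incubated with 0.06 mM NADH and 0.2 mM pyruvate for 5 min at room temperature in Tris pH 7.4. Remaining NADH was coupled through diaphorase/resazurin, and resorufin fluorescence was read at 0 and 20 min.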
PI4K2A inh: inhibitors of human PI4K2A. Q9BTU6. purified PI4K2A, ADP-Glo luminescence, 1 h; active compounds read low. activity change, negative = inhibition, % at 76.9 µM. actives 0.13% (n = 420,000). AID 1346378; in the data active means activity change below about -50%; inconclusive means mostly about -30% to -49%;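 further: -100% = wells without enzyme as full effect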
Target sequence (Q9BTU6 whole entry, looked up): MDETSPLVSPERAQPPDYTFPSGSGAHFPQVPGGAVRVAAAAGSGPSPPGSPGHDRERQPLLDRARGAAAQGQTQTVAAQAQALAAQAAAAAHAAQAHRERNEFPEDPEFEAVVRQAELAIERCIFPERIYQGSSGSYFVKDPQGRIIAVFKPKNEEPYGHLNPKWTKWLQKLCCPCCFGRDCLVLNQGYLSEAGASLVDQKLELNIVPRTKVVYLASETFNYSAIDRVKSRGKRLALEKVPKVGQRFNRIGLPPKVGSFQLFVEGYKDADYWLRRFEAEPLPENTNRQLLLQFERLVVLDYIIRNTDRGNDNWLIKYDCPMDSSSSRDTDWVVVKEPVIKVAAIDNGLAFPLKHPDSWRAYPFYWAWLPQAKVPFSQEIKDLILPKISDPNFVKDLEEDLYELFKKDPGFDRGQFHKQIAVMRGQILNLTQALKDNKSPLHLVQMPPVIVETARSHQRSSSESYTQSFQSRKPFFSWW
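ADP-Glo luminescence measured ADP generated by PI4K2A enzyme (4 ug/mL before mixing) with 1.2 mM PI substrate (pre-mix) and 300 microM ATP (pre-mix). Tris pH7.5 buffer with MgCl2, Triton X-100; 1 h reaction at ambient temperature.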
D3 ag: activates the human D3 dopamine receptor; AID 652048; actives 0.58% (n = 410,000); max activation, %; D3R DiscoveRx beta-arrestin cells, luminescence, 90 min; P35462; in the data active means max activation above about 30%; further: 0% is about no effect
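Agonist mode: compounds and dopamine controls were applied to plated cells for 90 min at 37 degrees C after an overnight attachment at 1500 cells/well. Luminescent read-out followed 30 - 60 minutes at room temperature with DiscoveRx detection reagent.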
* marks the source's active call; other numbers are inactive results; ? = inconclusive; · = not tested or not shown; ! = not confirmed by another sample. Hits are enriched below; roughly 3.3% of the tested compounds scored in any of these assays.

SMILES	PI5P4K alpha inh	DRD3 antagonist	LDHA block	PI4K2A inh	D3 ag
COc1ccc(-c2csc(Nc3cccc(C)n3)n2)cc1	3	8	-7	-7	7
COC(C[C@H](O)C[C@@H](O)COCc1ccccc1)OC	7	-107*	1	0	-3
O=C(O)c1ccc2c(=O)n3c(nc2c1)/C(=C/c1cccc(Cl)c1Cl)CCCC3	-73*	-20	-12	-4	-2
O=c1c(C=Nc2ccc(Cl)cc2)c[nH]n1-c1cccc(Cl)n1	2	-10	-52*	2	1
C/C(=N/OC(=O)c1ccc(-c2ccccc2)cc1)c1cccs1	·	·	10	·	·
COCCOCC(O)CN1CCN(c2ccc(C)cc2)CC1 (stereo not given)	4	-62*	-20	5	-14
COC(=O)c1ccc(OCCN2CCCCCC2)cc1	-1	-27	-4	0	-13
O=C(c1ccc(Cl)o1)N1CCCc2cc(C(F)(F)F)ccc21	·	·	1	·	·
CCC(=O)NC(C)c1cc(Cl)c2cccnc2c1O (stereo not given)	·	·	1	-7	·
CC(C)NC(=O)NC(=O)CSC1=Nc2ccccc2CS1	·	·	-7	·	·
COc1ccccc1CN1CCN(S(=O)(=O)c2ccccc2)CC1	-3	-68*	-11	0	-3
CCCOC(=O)c1ccccc1O	·	·	·	·	4
COc1ccc(CC(O)CC2c3c(cc4c(c3OC)OCO4)CCN2C)cc1 (stereo not given)	9	-69*	2	-4	-20
Cc1[nH]c2ccccc2c1C(=O)/C(C#N)=C\c1cccc(Br)c1	·	·	0	·	·
Cc1cccc(N2CCN(C(=O)C3CCN(c4ncnc5c4nc4n5CCCCC4)CC3)CC2C)c1 (stereo not given)	8	116	1	2	35*!
O=C(NCCc1ccccc1)c1[nH]c(C(F)(F)F)nc1-c1ccccc1	2	10	-8	-3	8
O=C(Nc1ccc2c(c1)OCO2)NC1CCN(S(=O)(=O)c2ccc(F)cc2)CC1	·	·	·	0	·
CCOC(=O)C1=CN(Cc2cccc(F)c2)S(=O)(=O)N(CC)C1c1ccccc1 (stereo not given)	-7	-25	-1	1	0
Nc1ccc(Oc2ncccn2)cc1	-22	-13	13	-54*	1
CCN(CC)S(=O)(=O)c1ccc(C(=O)OCC(=O)NCc2ccco2)cc1	-15	-5	-1	-3	0
COc1ccc(Cn2nc(-c3ccc(F)cc3OC)ccc2=O)cc1	·	·	1	·	·
CSc1ccc2c(c1)C(N1CCN(C)CC1)Cc1ccc(F)cc1S2 (stereo not given)	11	-95*	2	1	-18
CCCN1C(=O)S/C(=C/c2cn(C)c3ccccc23)C1=O	·	·	-1	·	·
C=CCc1ccccc1OCC(O)CN1CCN(c2ccccc2OC)CC1 (stereo not given)	3	-139*	2	7	-12
CCO[C@@H]1OC(C(=O)N2CCN(Cc3ccc4c(c3)OCO4)CC2)=C[C@H](c2ccc(C(F)(F)F)cc2)[C@H]1CCCO	5	-23	1	-3	10
SMILES	PI5P4K alpha inh	DRD3 antagonist	LDHA block	PI4K2A inh	D3 ag
CCOC(=O)CC[C@@H]1CC[C@]2(CCCN(Cc3nccs3)C2)O1	·	·	·	-3	·
O=C(CCC(=O)Nc1cccc(C(F)(F)F)c1)NCCc1ccccc1	·	·	3	·	·
Cc1ccc(NC(=O)C[n+]2ccccc2)cc1[N+](=O)[O-]	0	-59*	-3	5	-10
N#CC1=C(N)Oc2n[nH]c(-c3cccs3)c2C1C1C=CCCC1 (stereo not given)	-52*	-16	-3	-1	-10
O=C(CSc1ncnc2sc3c(c12)CCC3)Nc1ccc(F)cc1	·	·	3	·	·
COc1ccc(NC(=S)Nc2ccc(N)c([N+](=O)[O-])c2)cc1	-20	-82*	1	-53*	-1
COc1ccccc1-c1nnc(NC(=O)C(C)C)s1	-9	-75*	-4	0	-2
COc1ccc(/C(C)=N/N=C(\C)c2ccc(OC)c(Br)c2)cc1Br	·	·	3	·	·
COc1ccccc1C(c1nnnn1Cc1ccccc1)N1CCN(c2nc3ccccc3s2)CC1 (stereo not given)	0	-8	0	-4	4
O=C1NCN(c2ccccc2)C12CCN(CCCC(c1ccc(F)cc1)c1ccc(F)cc1)CC2	-21	-104*	-5	-4	-85
Cc1cc(NC(=O)CN2CCCCCCC2)no1	·	-28	?	-2	-3
COc1cc(/C=C2\Oc3c(ccc(OS(C)(=O)=O)c3C)C2=O)cc(OC)c1OC	·	·	-2	·	·
CCn1cc(C(=O)OCC(=O)OC2CC(C)CCC2C(C)C)c(=O)c2ccc(C)nc21 (stereo not given)	-9	-81*	1	17	-1
S=c1[nH]nc(-c2cccnc2)n1/N=C/c1cccs1	-5	-111*	-2	-2	3
COc1ccc(OC)c(N/C(C)=C/C(=O)c2ccccc2)c1	-2	-6	6	-12	1
OC(CN1CCN(c2cccc(Cl)c2)CC1)C(c1ccccc1)c1ccccc1 (stereo not given)	17	-72*	-3	-3	-10
Cc1cccc(C)c1NC(=O)c1ccc2sc([C@@H]3O[C@H](CO)[C@H](O)[C@H](O)[C@H]3O)nc2c1	-5	-52*	4	2	-8
COc1ccc(CNC(=O)c2nc(-c3ccc4[nH]ccc4c3)no2)cc1OC	·	·	12	·	·
CCOc1cc(/C=C2/SC(=S)N(CC3CCCO3)C2=O)ccc1O (stereo not given)	-16	-64*	-6	-8	-2
COc1ccc(C(=O)N/N=C/c2sc3ccccc3c2O)cc1	-23	-51*	8	2	-17
COc1cccc(OC)c1OCC(O)CN1CCN(c2ccccc2F)CC1 (stereo not given)	5	-57*	1	-2	28
CSc1ccc(NC(=O)C(C)N2CCN(C)CC2)cc1 (stereo not given)	-2	1	-35*	6	-5
CCOC(=O)C1CCN(C(=O)N2CCOCC2)CC1	-6	10	-10	-90*	-2
COc1ccc(Cl)c(NC(=O)C2CC(=O)Nc3cc(-c4ccc(Cl)cc4)nn32)c1 (stereo not given)	·	·	-1	·	·
CSc1nsc(SCC(=O)Nc2ccc(C(=O)O)cc2)n1	-51*	-17	-4	2	-6
SMILES	PI5P4K alpha inh	DRD3 antagonist	LDHA block	PI4K2A inh	D3 ag
CCN1CCCC1CNC(=O)c1n[nH]c(=O)c2ccccc12 (stereo not given)	·	·	-21	·	·
O=[N+]([O-])c1ccc(O)c(/C=N/Nc2ncnc3c2cnn3-c2ccccc2)c1	-75*	-27	-17	0	-7
Cc1c(C)[n+](=O)c(-c2ccc(Cl)cc2)c(C)n1[O-]	·	·	-1	·	·
Cc1ccc(N2CCN(CCCCN3C(=O)C4CCCN4C3=O)CC2)cc1 (stereo not given)	4	-78*	0	-4	-17
N[C@@H](Cc1ccc(O)cc1)c1nnc([C@H](CO)NC(=O)C2CCNCC2)o1	-5	5	-1	-1	33*
Cc1cccc(NC(=O)CCN2CCN(c3ccccc3F)CC2)c1	·	·	0	2	39*
O=S1(=O)c2ccc(Br)cc2OC[C@H](Cc2ccccc2)N1Cc1cn(Cc2ccc(C(F)(F)F)cc2)nn1	·	·	·	0	·
